High-throughput results deposited in PubChem BioAssay by National Center for Advancing Translational Sciences (NCATS).
HT1080-NT tox: qHTS for induction of synthetic lethality in tumor cells producing 2HG: qHTS for the HT-1080-NT fibrosarcoma cell line | HT-1080-NT fibrosarcoma viability, CellTiter-Glo ATP luminescence, 48 h | Potency, µM (series often up to 46.1 µM), for the others: at the highest dose activity, negative = less viability, hits mostly cytotoxic | 360,000 tested, 1.6% active;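 further: NT is the 2HG producing partner of a matched IDH1 knockdown line; potency means the concentration at half of the fitted maximal effect; 0% = DMSO-treated cells and -100% = media-only wells without cells; nearly all actives have a fitted effect of over 55% in size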
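Fibrosarcoma NT cells, 750 per well in 5% FBS RPMI, were exposed to compound for 48 hours. Viability: CellTiter-Glo luminescence.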
IL-1B inflam inh: qHTS for Inhibitors of Inflammasome Signaling: IL-1-beta AlphaLISA Primary Screen | activity change, % at 57.5 µM | 360,000 tested, 4.7% active | THP-1 LPS/ATP IL-1B secretion, AlphaLISA, 16 h; stronger effect = lower value | AID 743279, 2014; in the data active means activity change below about -50%; inconclusive means mostly about -30% to -49%
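THP-1 cells pretreated 1 hr with compounds (up to 57.5 uM final), then stimulated with LPS (250 ng/mL final) plus ATP (1.25 mM final); secreted IL-1B measured by AlphaLISA after 16 hr, decreased signal indicating inhibition.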
KB-V1 cytotox: qHTS assay for MDR1-selective chemotherapeutics: Primary screen using the drug-selected MDR subline cells KB-V1. KB-V1 MDR cells viability, CellTiter-Glo, 72 h. Potency, µM (top dose mostly 46.1 µM), hits mostly cytotoxic. 400,000 tested, 3.4% active; further: potency means the concentration at half of the fitted maximal effect; nearly all actives have a fitted effect of over 60% in size
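Drug-selected KB-V1 cells, grown in DMEM lacking phenol red with 10% FBS, receive compound titrations; after three days at 37 degrees C, surviving cell ATP is quantified by CellTiter-Glo luminescence and responses normalized and curve-fitted.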
KB-3-1 tox: qHTS assay for MDR1-selective chemotherapeutics: Primary screen using the parental adenocarcinoma cell KB-3-1. KB-3-1 viability, CellTiter-Glo ATP luminescence, 72 h. Potency, µM (doses to about 46.1 µM), usual class: cytotoxic. 400,000 tested, 1.4% active. AID 1347075, 2019; further: potency means the concentration at half of the fitted maximal effect; nearly all actives have a fitted effect of over 60% in size
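Luminescent ATP read-out (CellTiter-Glo) measures survival of drug-naive KB-3-1 cells after 72 h compound exposure at 37 °C. Titration series was screened from lowest to highest concentration, with DMSO vehicle plates as background controls.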
HT1080 IDH1KD tx: qHTS for induction of synthetic lethality in tumor cells producing 2HG: qHTS for the HT-1080-IDH1KD cell line | AID 686971, 2013 | Potency, µM (top dose mostly 46.1 µM), for inactives: top-dose activity, negative = toxicity, actives largely listed as cytotoxic | HT-1080 IDH1 knockdown viability, ATP luminescence, 48 h | 360,000 tested, 2% active;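 further: potency means the concentration at half of the fitted maximal effect; 0% = DMSO wells and -100% = cell-free medium wells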
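Luminescent ATP read-out (CellTiter-Glo, 10 min at room temperature) after 48 h compound exposure at 37 °C gave viability of IDH1-knockdown HT-1080 cells. Activity was normalised to DMSO and cell-free wells, then fitted as concentration-response curves.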
Starred values were filed as active, the others as inactive; i = inactive; ? = inconclusive; nt = not tested or not shown; ! = not active in a repeat. Hits are enriched below; roughly 8.8% of the tested compounds scored in any of these assays. Unless noted, the call rests on the fitted dose curve; in most records, active means well fitted curve in the direction sought with a large enough effect; inconclusive means small, poorly fitted or top-dose-only effect, or another doubt; inactive means no such curve, though single readings can be large; an effect the other way counts as inactive or inconclusive. Unless noted, on the % scale 0 is the no-effect control and ±100 the full control effect.

SMILES | HT1080-NT tox | IL-1B inflam inh | KB-V1 cytotox | KB-3-1 tox | HT1080 IDH1KD tx
COc1ccc(CCNCc2cc(OC)cc(OC)c2)cc1 | -10% | -51* | ? | i | -8%
COC1C(O)C(C)OC(OC2C(Oc3cccc4c(O)c5c(=O)oc6ccc(C)c7c(=O)oc(c34)c5c67)OC(C)C(O)C2O)C1O (stereo not drawn) | ? | -100* | i | 15µM* | ?
CN1C[C@H](CNC(=O)OCc2ccccc2)C[C@@H]2c3cccc4c3c(cn4C)C[C@H]21 | ? | ? | i | i | 23µM*
CC(C)(C)c1ccc(C(=O)C2CCCN(C3CCC3)C2)cc1 (stereo not drawn) | -20% | 17 | i | i | -22%
C=CCN1CC[C@]23c4c5ccc(O)c4OC2C(O)CC[C@@]3(O)[C@H]1C5 (stereo partly drawn) | 12% | 17 | i | i | 8%
COc1cccc(NC(=O)c2cccn(Cc3ccccc3C)c2=O)c1 | nt | nt | i | ? | nt
CCOc1ccc2nc(NC(=O)c3cccn(Cc4ccc(Cl)cc4)c3=O)sc2c1 | nt | nt | i | i | nt
C[C@]12CC[C@@H](O)CC1=CC(=O)C1C2CC[C@]2(C)C(=O)CCC12 (stereo partly drawn) | 8% | -14 | ? | i | 9%
CCN(C=C1CC2C3CC=C4CC(O)CCC4(C)C3CCC2(C)C1=O)CC (stereo not drawn) | -24% | -18 | i | i | ?
Cc1cccc(C2CC(=O)Oc3c2c(=O)oc2ccccc32)c1 (stereo not drawn) | nt | nt | i | i | nt
CN(C)/C=C/C(=O)C(Cl)(Cl)Cl | 21% | -6 | i | i | 15%
CC12CCC(O)CC1CCC1C2CCC2(C)C(C3=CC(=O)OC3)CCC12O (stereo not drawn) | 1.5µM* | -65* | 0.73µM* | 1.2µM* | 1.2µM*
CC(C)(C)N1CC(C(=O)c2ccccc2)C1c1ccccc1 (stereo not drawn) | -7% | -80* | 16µM* | i | ?
CC(=O)OC1CC(OC2C(O)CC(OC3C(O)CC(OC4CCC5(C)C(CCC6C5CC(O)C5(C)C(C7=CC(=O)OC7)CCC65O)C4)OC3C)OC2C)OC(C)C1OC1OC(CO)C(O)C(O)C1O (stereo not drawn) | 0.37µM* | -66* | 0.92µM*! | ? | 0.21µM*
COc1cc([C@@H]2c3cc4c(c(O)c3C[C@H]3COC(=O)[C@@H]32)OCO4)cc(OC)c1OC | nt | nt | 4.1µM* | 0.52µM* | nt
CC1CC(C)(O)CC(C(O)CC2CC(=O)NC(=O)C2)C1=O (stereo not drawn) | ? | -101* | 6.5µM* | 0.92µM* | 0.16µM*
COc1ccc(CCNCc2ccccc2)cc1 | -1% | -15 | i | i | -3%
CN1C(=O)NC(=O)/C(=C\C=C\c2ccccc2[N+](=O)[O-])C1=O | ? | -98* | i | ? | 12µM*
COc1ccc(CCNCc2ccncc2)cc1 | 1% | 4 | i | i | -2%
CC(=O)C1CCC2C3CCC4CC(O)CCC4(C)C3CCC12C (stereo not drawn) | ? | 42 | i | i | ?
COc1cccc(CCNCc2ccc(SC)cc2)c1 | -19% | -65* | i | i | -14%
CC12CCC(O)CC1CCC1C2CCC2(C)C(C3=CC(=O)OC3)C(O)CC12O (stereo not drawn) | ? | -74* | 4.1µM* | ? | 1.6µM*
Cn1nc(-c2ccccc2)nc2c(=O)n(C)c(=O)nc1-2 | nt | nt | 5.8µM* | 4.6µM* | nt
CCN(CC)C(=O)c1ccc(NC(=O)CCn2nc(-c3ccc(Cl)cc3)c3ccccc3c2=O)cc1 | nt | nt | i | i | nt
CC(C)NCC(O)c1ccc(C2CCCC2)cc1 (stereo not drawn) | ? | ? | 23µM* | i | -22%
COc1cccc(C(=O)N2CCC3(CC2)OCCO3)c1 | 2% | -1 | i | i | -9%
